# Experimental data from PubChem BioAssay (Tox21).
# “And” between values parts separate entries of the source, which are not always exact repeats. Identical values can stand only once. Inconclusive results are not listed. Entries that show only a call come without a potency. Some structures have more than one record in an assay (separate samples or runs), and their calls can disagree. The source made the active and inactive calls. Unless noted, calls come from the whole dose curve; as a rule, active = well fitted curve in the direction sought with a large enough effect in the repeat runs; inconclusive = weak or mixed curves; inactive = no such curve, though single readings can be large; an effect the other way counts as inactive or inconclusive.
# Experiments:
# [1] = target: Progesterone receptor (Homo sapiens) (UniProt P06401); experiment: qHTS assay to identify small molecule agonists of the progesterone receptor (PR) signaling pathway (AID 1346784; calls by dose curve; note: nearly all actives have a fitted effect of over 30% in size; note: potency is the fitted concentration of half-maximal effect)
# How it was run: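 Reporter assay, GripTite PR-UAS-bla HEK 293T cells: 16 hr exposure to DMSO-dissolved compounds at 37C, 5% CO2, in steroid-depleted (2% charcoal-stripped FBS) medium; beta-lactamase measured by FRET fluorescence.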
# [2] = target: Progesterone receptor (Homo sapiens) (UniProt P06401); experiment: qHTS assay to identify small molecule antagonists of the progesterone receptor (PR) signaling pathway (AID 1346795; active = well fitted inhibition curve with a large enough effect in the signal ratio in the repeat runs, not every such curve was filed as active; the % refers to the signal ratio; note: potency is the fitted concentration of half-maximal effect)
# How it was run: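 Stimulus R5020 at 1 nM final; cells HEK293T PR-UAS-bla; medium with 2% charcoal-stripped FBS; compound exposure 16 hr at 37C, 5% CO2; detection by FRET beta-lactamase substrate, 2 hr, room temperature.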
# [3] = qHTS assay to identify small molecule agonists of the progesterone receptor (PR) signaling pathway - cell viability counter screen (AID 1346799; calls by dose curve; note: nearly all actives have a fitted effect of over 45% in size; note: potency is the fitted concentration of half-maximal effect)
# How it was run: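 Multiplexed viability read: CellTiter-Glo luminescence, 30 min RT, following LiveBLAzer FRET measurement on PR-UAS-bla HEK293T cells exposed to compounds 16 hr.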
# [4] = qHTS assay to identify small molecule antagonists of the TGF-beta/Smad signaling pathway - cell viability counter screen (AID 1346824); note: nearly all actives have a fitted effect of over 50% in size
# How it was run: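 Cytotoxicity counter-screen run in the same wells as the beta-lactamase Smad reporter read: CellTiter-Glo luminescence after 30 min at room temperature. HEK 293T SBE-bla cells had 5 hr compound exposure at 37 C with TGF-beta1 (0.25 ng/mL stock).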
# [5] = qHTS assay to identify small molecule agonists of the TGF-beta/Smad signaling pathway - cell viability counter screen (AID 1346829); note: top concentration of the series differs between compounds; nearly all actives have a fitted effect of over 45% in size
# How it was run: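 Luminescence from CellTiter-Glo, read after a 30 min room-temperature incubation, gives cell viability of SBE-bla HEK 293T cells treated 5 hr with compounds at 37 C.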
# [6] = qHTS assay to identify small molecule agonists of the TGF-beta/Smad signaling pathway (AID 1346859; active = well fitted activation curve with a large enough effect in the signal ratio in the repeat runs, not every such curve was filed as active; the % refers to the signal ratio; note: series mostly up to about 77 µM)
# How it was run: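 Screening used HEK 293T SBE-bla cells at 4,000/well. Test agents: 5 hr, 37 C. Detection: FRET substrate, 2 hr RT, then excitation 405 nm with emissions at 460 and 530 nm.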
# [7] = target: Thyrotropin-releasing hormone receptor (Homo sapiens) (UniProt P34981); experiment: qHTS assay to identify small molecule antagonists of the thyrotropin-releasing hormone receptor (TRHR) signaling pathway (AID 1346877; active = well fitted inhibition curve with a large enough effect in the repeat runs, not every such curve was filed as active; note: series mostly up to about 51 µM)
# How it was run: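 Antagonist mode: after a 5 min room-temperature compound exposure, cells were stimulated with 1 nM (final) TRH. Dye-loaded TRHR-HEK293 cells were used, and calcium-dependent fluorescence was followed for 3 min, with 15-point titrations run in triplicate.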
# [8] = target: Thyrotropin-releasing hormone receptor (Homo sapiens) (UniProt P34981); experiment: qHTS assay to identify small molecule agonists of the thyrotropin-releasing hormone receptor (TRHR) signaling pathway (AID 1346891; calls by dose curve; note: series mostly up to about 58 µM)
# How it was run: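 Readout was intracellular calcium fluorescence in TRHR-Hek293 cells. Cells were incubated 18 h, dye-loaded 2 h at 37 °C, and treated with compound in agonist mode.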
# [9] = Human pregnane X receptor (PXR) small molecule agonists, qHTS cell viability counter screen (AID 1346977); note: nearly all actives have a fitted effect of over 50% in size
# How it was run: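 In each well, the PXR reporter HepG2 line was checked for viability: CellTiter-Fluor reagent added 23hr post-dosing, fluorescence read after 1hr incubation at 37C.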
# [10] = qHTS assay to identify small molecule antagonists of the progesterone receptor (PR) signaling pathway - cell viability counter screen (AID 1346798); note: series mostly up to about 92 µM; nearly all actives have a fitted effect of over 50% in size
# How it was run: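 In the same plates used for the beta-lactamase readout, cell viability of compound- and R5020-treated PR-UAS-bla HEK293T cells (16 hr, 37C) was assessed by CellTiter-Glo luminescence.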
# Chain of Thyrotropin-releasing hormone receptor (Homo sapiens) (P34981 whole entry, looked up): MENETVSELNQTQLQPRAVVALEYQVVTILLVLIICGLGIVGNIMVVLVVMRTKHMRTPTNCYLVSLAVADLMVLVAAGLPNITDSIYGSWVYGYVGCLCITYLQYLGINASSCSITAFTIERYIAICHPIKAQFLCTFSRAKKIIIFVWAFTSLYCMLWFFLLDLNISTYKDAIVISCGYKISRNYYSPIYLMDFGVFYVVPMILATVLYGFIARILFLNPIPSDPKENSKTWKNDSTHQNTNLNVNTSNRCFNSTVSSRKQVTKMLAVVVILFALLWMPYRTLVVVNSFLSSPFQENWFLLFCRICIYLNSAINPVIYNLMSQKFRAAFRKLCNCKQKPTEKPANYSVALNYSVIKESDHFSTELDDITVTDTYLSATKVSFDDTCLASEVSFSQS
# Chain of Progesterone receptor (Homo sapiens) (P06401 whole entry, looked up): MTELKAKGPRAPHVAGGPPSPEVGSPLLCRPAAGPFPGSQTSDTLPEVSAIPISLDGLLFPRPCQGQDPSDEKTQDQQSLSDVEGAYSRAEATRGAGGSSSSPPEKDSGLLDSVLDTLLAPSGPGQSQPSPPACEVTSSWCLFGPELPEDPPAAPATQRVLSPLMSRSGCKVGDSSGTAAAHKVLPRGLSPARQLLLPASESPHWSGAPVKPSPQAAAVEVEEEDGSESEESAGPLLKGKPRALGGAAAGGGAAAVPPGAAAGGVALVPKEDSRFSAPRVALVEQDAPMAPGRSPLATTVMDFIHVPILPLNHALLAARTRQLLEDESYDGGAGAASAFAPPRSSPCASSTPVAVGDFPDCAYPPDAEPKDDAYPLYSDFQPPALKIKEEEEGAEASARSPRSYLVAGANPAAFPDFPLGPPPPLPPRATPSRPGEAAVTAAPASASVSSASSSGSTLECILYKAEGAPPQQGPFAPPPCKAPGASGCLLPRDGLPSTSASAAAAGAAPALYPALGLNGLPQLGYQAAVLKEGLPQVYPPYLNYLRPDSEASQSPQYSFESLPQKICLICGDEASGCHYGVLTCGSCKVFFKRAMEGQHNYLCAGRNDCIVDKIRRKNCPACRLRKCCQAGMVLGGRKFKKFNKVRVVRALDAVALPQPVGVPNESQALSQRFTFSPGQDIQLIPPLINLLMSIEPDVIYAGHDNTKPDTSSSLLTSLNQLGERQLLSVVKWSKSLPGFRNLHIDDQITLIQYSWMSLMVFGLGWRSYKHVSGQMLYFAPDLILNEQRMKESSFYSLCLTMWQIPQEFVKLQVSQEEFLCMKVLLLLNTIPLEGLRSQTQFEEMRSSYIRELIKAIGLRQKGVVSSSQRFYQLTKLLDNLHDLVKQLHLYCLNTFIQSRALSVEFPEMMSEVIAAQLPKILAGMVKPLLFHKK
Structure (SMILES),Potency [1],Potency [2],Potency [3],Potency [4],Potency [5],Potency [6],Potency [7],outcome [8],Potency [9],Potency [10],activation [1],"activity change, negative = cytotoxicity [3]"
CCCCC(=O)O,inactive,inactive,inactive,inactive,inactive,inactive,inactive,inactive,inactive,,,
CN1Cc2c(N)cccc2C(c2ccccc2)C1 (stereo not drawn),inactive,inactive,,inactive,inactive,inactive,,,inactive,inactive,,
N#CCC(=O)O,inactive,inactive,inactive,,inactive,inactive,inactive,inactive,inactive,inactive,,
CC1(C)C(=O)N(Cl)C(=O)N1Cl,inactive,inactive,inactive,inactive,inactive,inactive,inactive,inactive,,inactive,,
COCN(COC)c1nc(N(COC)COC)nc(N(COC)COC)n1,inactive,inactive,inactive,inactive,,inactive,inactive,inactive,,inactive,,
CCCN(CCC)C(=O)SCC,inactive,inactive,inactive,inactive,inactive,inactive,inactive,inactive,inactive,inactive,,
Cc1cccc(C)c1[N+](=O)[O-],inactive,inactive,inactive,,inactive,inactive,inactive,inactive,inactive,inactive,,
CC(C)(C)NC[C@H](O)COc1nsnc1N1CCOCC1,inactive,inactive,inactive,inactive,inactive,inactive,,,,,,
O=C1CCCCCCCCCCC1,inactive,inactive,inactive,inactive,inactive,inactive,,,inactive,inactive,,
Cc1ccccc1C=O,inactive,inactive,inactive,,,inactive,inactive,inactive,inactive,inactive,,
CC(=O)OCCC(C)C,inactive,inactive,inactive,,,inactive,inactive,inactive,inactive,inactive,,
O=C(Cl)c1ccc(C(=O)Cl)cc1,inactive,inactive,inactive,,inactive,inactive,inactive,inactive,,inactive,,
COc1cc(NC(=O)CC(C)=O)c(OC)cc1Cl,inactive,inactive,inactive,inactive,inactive,inactive,inactive,inactive,inactive,inactive,,
OB(O)O,inactive,inactive,inactive,inactive,inactive,inactive,inactive,inactive,inactive,inactive,,
COC(=O)CCCCC(=O)OC,inactive,inactive,inactive,inactive,inactive,inactive,inactive,inactive,inactive,inactive,,
NC1CCCCC1N (stereo not drawn),inactive,inactive,inactive,inactive,inactive,inactive,,,inactive,inactive,,
CC(=O)OC[C@H]1O[C@@](COC(C)=O)(O[C@H]2O[C@H](COC(C)=O)[C@@H](OC(C)=O)[C@H](OC(C)=O)[C@H]2OC(C)=O)[C@@H](OC(C)=O)[C@@H]1OC(C)=O,inactive,inactive,inactive,inactive,inactive,inactive,inactive,inactive,inactive,inactive,,
CN1CCCC1=O,inactive,inactive,inactive,inactive,inactive,inactive,inactive,inactive,,inactive,,
O=C(NCC1CCCCN1)c1cc(OCC(F)(F)F)ccc1OCC(F)(F)F (stereo not drawn),inactive,inactive,inactive,inactive,,inactive,inactive,inactive,,,,
CC(=O)Nc1ccc(CC(=O)O)cc1,inactive,inactive,inactive,,inactive,inactive,inactive,inactive,,inactive,,
OCC(O)CS (stereo not drawn),inactive,inactive,inactive,,,inactive,inactive,inactive,,inactive,,
CS(=O)(=O)c1ccc(Cl)cc1,inactive,inactive,inactive,inactive,inactive,inactive,,,,inactive,,
CCCCCCCC(=O)O,inactive,inactive,inactive,inactive,,inactive,,,,inactive,,
O=C(O)C1=NN(c2ccc(S(=O)(=O)O)cc2)C(=O)C1,inactive,inactive,inactive,inactive,inactive,inactive,inactive,inactive,inactive,inactive,,
CCn1cc(C(=O)O)c(=O)c2cc3c(cc21)OCO3,1.24 µM (active),inactive,,inactive,,inactive,inactive,inactive,inactive,inactive,-1.39% [at 19 µM] (inactive),-0.681% [at 19 µM] (inactive)
O=C1C(N(CO)C(=O)NCO)N(CO)C(=O)N1CO (stereo not drawn),inactive,inactive,inactive,,inactive,inactive,inactive,inactive,inactive,inactive,,

Structure (SMILES),Potency [1],Potency [2],Potency [3],Potency [4],Potency [5],Potency [6],Potency [7],outcome [8],Potency [9],Potency [10],activation [1],"activity change, negative = cytotoxicity [3]"
OCc1ccc(Cl)cc1Cl,inactive,inactive,inactive,,inactive,inactive,inactive,inactive,inactive,inactive,,
CC(C)=CCC/C(C)=C/C=O,inactive,inactive,inactive,inactive,inactive,inactive,,,,,,
COc1ccccc1[N+](=O)[O-],inactive,inactive,inactive,inactive,inactive,inactive,inactive,inactive,inactive,,,
CC(=O)c1nccs1,inactive,inactive,inactive,inactive,inactive,inactive,inactive,inactive,,inactive,,
COC(=O)OC,inactive,inactive,inactive,inactive,,inactive,inactive,inactive,,inactive,,
COc1c2ccoc2cc2oc(=O)ccc12,inactive,15.7 µM (active),inactive,inactive,inactive,inactive,inactive,inactive,inactive,,,
C=CC(C)(C)C,inactive,inactive,inactive,inactive,inactive,inactive,,,inactive,,,
CC1(C)[C@@H](O[C@H]2O[C@H](C(=O)O)[C@@H](O)[C@H](O)[C@H]2O[C@@H]2O[C@H](C(=O)O)[C@@H](O)[C@H](O)[C@H]2O)CC[C@]2(C)[C@H]3C(=O)C=C4[C@@H]5C[C@@](C)(C(=O)O)CC[C@]5(C)CC[C@@]4(C)[C@]3(C)CC[C@@H]12,inactive,inactive,inactive,inactive,,inactive,,,,,,
CCOC(=O)c1ccc(O)cc1,inactive,inactive,inactive,,inactive,inactive,inactive,inactive,,inactive,,
O=[N+]([O-])c1ccccc1C(F)(F)F,inactive,inactive,inactive,inactive,,inactive,inactive,inactive,inactive,inactive,,
CCCCCCC(=O)O,inactive,inactive,inactive,inactive,,inactive,,,,,,
COc1ccc2cc3[n+](cc2c1OC)CCc1cc2c(cc1-3)OCO2,inactive,inactive,,inactive,,inactive,inactive,inactive,inactive,inactive,,
OC1CCCCC1,inactive,,inactive,,inactive,inactive,,,inactive,,,
N[C@@H](Cc1cc(I)c(Oc2ccc(O)c(I)c2)c(I)c1)C(=O)O,inactive,,inactive,,,inactive,,,inactive,inactive,,
C=C1C[C@]23C[C@@]1(O)CC[C@H]2[C@@]12C=C[C@H](O)[C@@](C)(C(=O)O1)[C@H]2[C@@H]3C(=O)O,,inactive,inactive,inactive,inactive,inactive,,,,inactive,,
Nc1cccc(N)n1,inactive,,inactive,inactive,,inactive,,,inactive,inactive,,
Cc1ccc(C(C)C)cc1,,inactive,inactive,inactive,inactive,inactive,inactive,inactive,inactive,inactive,,
CC(COCC(C)OC(=O)c1ccccc1)OC(=O)c1ccccc1 (stereo not drawn),inactive,,inactive,inactive,inactive,inactive,inactive,inactive,inactive,inactive,,
CC(CN1c2ccccc2Sc2ccccc21)N(C)C (stereo not drawn),inactive,,69.3 µM (active) and 30.6 µM (active) and inactive,,inactive,inactive,inactive,inactive,,,,
CCOC(=O)CC(=O)OCC,,inactive,inactive,inactive,inactive,inactive,inactive,inactive,inactive,inactive,,
O=[N+]([O-])c1cc(C(F)(F)F)ccc1Cl,inactive,,inactive,,inactive,inactive,inactive,inactive,inactive,inactive,,
O=C(O)Cc1c[nH]c2ccccc12,inactive,,inactive,inactive,inactive,inactive,,,,inactive,,
Cc1ccc(Cl)cc1,inactive,inactive,inactive,,,inactive,inactive,inactive,,,,
O=c1c(O)c(-c2ccc(O)c(O)c2)oc2cc(O)cc(O)c12,inactive,15.4 µM (active) and 16.8 µM (active),inactive,inactive,,inactive,inactive,inactive,inactive,,,
Cc1cc(C)c(O)c(C)c1,inactive,,inactive,,inactive,inactive,inactive,inactive,inactive,inactive,,
